Consider 97 molecules from PubChem BioAssay AID430 (Sanford-Burnham Center for Chemical Genomics, 2006).

The campaign covered roughly 63,000 compounds. About 1,100 (1.7%) were called active. Cut-off read from the data, not from the text of the source: active = cytotoxicity above about 50%; inactive = the rest. What follows is part of a selection rich in actives, with near analogues and random picks from the rest. Potency and affinity values are given separately.

The experiment is described as follows: HPDE-C7 pancreatic duct cell viability loss – fluorescence, HTS (AID 430).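 Note: cells exposed to compound for 48 hours before viability readout; 0% = vehicle and 100% = reference cytotoxic drug.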 As to conditions: HPDE-C7 pancreatic duct cells viability, at 10 µM, hits give high values.
Consider `Cc1cccc(C)c1NC1=NC(C)(C)N=C(N)N1`, for which the cytotoxicity is 10.8% (inactive).
For `O=C(c1ccc(S(=O)(=O)N2CCOCC2)cc1)N1CCc2ccccc2C1` the value was -7.6% (inactive).
Next, `Cc1ccc(C(=O)Nc2ccccc2N2CCN(C(=O)C(C)C)CC2)cc1C`: -15% (inactive); `COCCN(C(=O)Cc1cccs1)c1nnc(-c2cccnc2)s1`: -0.4% (inactive).
For `CCCCCCn1c(SCC(=O)OC)nc2c1c(=O)[nH]c(=O)n2C` the value was 3.9% (inactive).
With `CC12C=CC3(O1)C(C(=O)N(c1cccnc1)C3C(=O)NC1CCCCC1)C2C(=O)Nc1ccccc1` (configuration not stated), the cytotoxicity was -6.3% (inactive).
Next, `COc1cc(NC(=O)Nc2cccc(Cl)c2)c(OC)cc1NC(=O)CN1CCCCC1`: 83.1% (active); `CC1=C(C(=O)OC2CCCCC2)C(c2ccc(C)o2)C2=C(CCCC2=O)N1` (configuration not stated): -7% (inactive); `Cc1cc(C)nc(-n2nc(C)cc2NC(=O)CN2CCc3ccccc3C2)n1`: 19.1% (inactive).
Next, `CCOC(=O)c1c(NC(=O)CSc2n[nH]c(N)n2)sc(CC)c1C`: -3.3% (inactive); `CSc1cccc(NC(=O)CN(C2CCCCC2)S(C)(=O)=O)c1`: -17.9% (inactive).
Next, `CC1=C(C(=O)NCc2ccccc2)C(c2ccc(C)o2)n2ncnc2N1` (configuration not stated): -15% (inactive); `COc1ccccc1N1CCN(Cc2cccc(OC)c2OC)CC1`: 3.3% (inactive).
With `CSC1=C(C#N)C2(CCCC2)C(C#N)=C(N)N1`, the cytotoxicity was 22.6% (inactive).
On to `Nc1nc(-c2ccccc2)cc(C(F)(F)F)n1`, for which the cytotoxicity is -0.7% (inactive).
Next, `CCNC(=O)c1cc2c(=O)n3cccc(C)c3nc2n1C`: -0.7% (inactive); `CC(=O)Nc1ccc(S(=O)(=O)N2CCN(c3cc(C)ccc3C)CC2)cc1`: 7.6% (inactive); `CCc1ccc2[nH]c(=O)c(CN(Cc3ccc(OC)cc3)Cc3nnnn3CCOC)cc2c1`: 9.3% (inactive).
For the molecule `Cc1ccc(C)c(NC(=O)CCn2nc(C)cc2C)c1`, the cytotoxicity was -17.9% (inactive).
As for `CCOC(=O)N1CCN(c2c(N3CCC(N4CCCCC4)CC3)c(=O)c2=O)CC1`, the cytotoxicity was 10.5% (inactive).
For `CN(c1ccc(C(=O)NCc2ccco2)cc1)S(C)(=O)=O` the value was 0.7% (inactive); for `c1ccc(C(CN2CCOCC2)c2ccccc2)cc1`, -12% (inactive).
Next, `CCOc1ccc(-n2cc(C(=O)N3CCN(C)CC3)c3cc(OC)c(OC)cc3c2=O)cc1`: -7.2% (inactive).
`CCOC(=O)Nc1ccc2c(c1)N(C(=O)CCN1CCOCC1)c1ccccc1S2=O` (configuration not stated): the cytotoxicity is 85.2% (active).
Next, `CN(C)CCCN1c2ccccc2Sc2ccccc21`: 13.7% (inactive); `c1ccc2c(SCc3cn4cccnc4n3)ncnc2c1`: 13.3% (inactive); `COc1ccc(NC(=O)c2cccc(-n3cnnn3)c2)cc1`: -1.7% (inactive).
`COc1ccc(-n2c(SCCC#N)nnc2-c2cc(Cl)ccc2OC)cc1Cl`: the cytotoxicity is 50.2% (active).
For `CCCCCCOC(=O)C(C#N)c1nc2ccccc2nc1N1CCN(CC)CC1` (configuration not stated) the value was 12.4% (inactive).
Next, `COCCCN1C(=O)c2[nH]nc(-c3ccccc3O)c2C1c1cccc(Cl)c1` (configuration not stated): 13.3% (inactive); `COc1ccc(N2CCN(c3oc(COc4ccccc4)nc3C#N)CC2)cc1`: -8.8% (inactive); `COc1ccc(C2C(C(=O)NCCN3CCOCC3)c3ccccc3C(=O)N2C)cc1OC` (configuration not stated): -4.3% (inactive).
Turning to `c1ccc(-c2cc(N3CCCCC3)ncn2)cc1`, the cytotoxicity is -3.8% (inactive).
With `COC(=O)CNC(=O)C(Cc1c[nH]c2ccccc12)NC(=O)OC(C)(C)C` (configuration not stated), the cytotoxicity was -5% (inactive).
For `CCCOC(=O)c1ccc(-c2c(C)noc2-c2ccc(OC)cc2O)o1` the value was -2.8% (inactive); for `CCOc1ccc(Cn2nnc(C(=O)NCc3ccc(OC)cc3)c2N)cc1`, -14.5% (inactive).
For `O=C(NCc1cccnc1)c1cc(-c2ccco2)on1` the value was 1.9% (inactive); for `CCOC(=O)Nc1ccc2c(c1)Sc1ccccc1N2C(=O)CCN1CCOCC1`, 11.7% (inactive); for `COC(=O)C1=CNC=C(C(=O)OC)C1c1ccc(C(=O)OC)cc1`, 5.1% (inactive).
Consider `CCc1nc(SCC(=O)N2CCN(C(=O)c3ccco3)CC2)c2c3c(sc2n1)CCCC3`, for which the cytotoxicity is 3% (inactive).
For `Cc1nc(SCc2cccc(F)c2)[nH]c(=O)c1C#N` the value was -9.7% (inactive); for `CCOC(=O)c1ccc(N=c2sc(C(=O)OC)cc(=O)n2Cc2ccco2)cc1`, 116% (active); for `OCCN(Cc1ccccc1)Cc1cccc(F)c1`, -3.2% (inactive).
Consider `COc1cccc(CN(Cc2cccnc2)S(=O)(=O)c2ccc(-n3cnnn3)c(C)c2)c1OC`, for which the cytotoxicity was -18% (inactive).
For `COc1ccc(NC(=O)CSc2nc3c(c(=O)n2-c2ccc(F)cc2)SCC3)cc1` the value was 14.2% (inactive); for `CCOc1cc(C#N)c(NC(=O)c2cccnc2)cc1OCC`, 51.5% (active).
Next, `COCCN1C=C(C(=O)OC)C(c2ccc(OC)c(OC)c2)C(C(=O)OC)=C1`: -14.4% (inactive); `CCCCN(C(=O)NC(=O)Nc1ccccc1OC)S(C)(=O)=O`: -3.1% (inactive).
For `O=c1oc(-c2cccs2)nc2sc3c(c12)CCCCC3` the value was 52% (active).
In the case of `CC(=O)N1c2ccccc2N(Cc2ccc(C)cc2C)C(=O)C1(C)C`, the cytotoxicity was 58.4% (active).
Next, `COc1ccc(-c2nnc(-c3ccc(N)cc3)o2)cc1`: 2.5% (inactive).
Next, `c1ccc(-c2nnc(-c3ccccn3)nn2)nc1`: 6.6% (inactive).
For `Cc1cc(C)c(C#N)c(SCS(=O)Cc2ccccc2)n1` (configuration not stated) the value was -16.4% (inactive); for `Fc1ccc(-c2ccc(-c3nn4c(-c5ccco5)nnc4s3)o2)cc1`, 73.5% (active); for `Cn1c(=O)c(NCCO)c2c3c(cccc31)C(=O)c1ccccc1-2`, -8.4% (inactive).
On to `CCCSc1nc2c(cnn2-c2ccc(F)cc2)c(=O)[nH]1`, for which the cytotoxicity is -9.3% (inactive).
Next, `COc1ccc(OC)c(S(=O)(=O)n2nc(-c3ccccc3)cc2N)c1`: -13.7% (inactive); `O=C(c1cc(-c2cccs2)on1)N1CCOCC1`: -1.4% (inactive).
Next, `COc1ccc(-c2nc3ccccc3s2)cc1O`: -5.7% (inactive); `COc1ccc2nc(Nc3nc(C)c(CCC(C)C)c(=O)[nH]3)nc(C)c2c1`: 6.2% (inactive); `COC(=O)CNC(=O)COC(=O)C(Cc1ccccc1)NC(=O)c1ccco1` (configuration not stated): 6% (inactive).
For the molecule `CCOC(=O)c1[nH]c2ccc(Br)cc2c1NC(=O)CCN1CCCCC1`, the cytotoxicity was 0.6% (inactive).
For `C/C(NCCN1CCOCC1)=C(\C#N)C(N)=O` the value was -5.5% (inactive); for `COC(=O)c1ccc2c(c1)N(Cc1nc(-c3cccc(C)c3)oc1C)C(=O)C1CCCN21` (configuration not stated), 55.8% (active).
Next, `Cc1ccc(Cn2c(=O)c3ccccc3n3c(CCC(=O)O)nnc23)cc1`: 23% (inactive); `COC(=O)CSc1nnc(-c2ccc(OC)cc2OC)o1`: 3.4% (inactive); `COc1cccc(CNC(=O)c2cc3oc4ccccc4c3n2C)c1OC`: 53.5% (active).
For `CC1CCCCN1C(=O)CSc1nc2cc3c(cc2c(=O)n1Cc1ccc2c(c1)OCO2)OCO3` (configuration not stated) the value was 0.1% (inactive).
As to `COc1ccccc1N1CCN(CC(=O)Nc2cc(C)nn2-c2nc(C)cc(C)n2)CC1`, the cytotoxicity is 52.4% (active).
For `CCN1C(=O)C2(C(C#N)=C(N)Oc3c2c(C)nn3-c2ccccc2)c2ccccc21` (configuration not stated) the value was -16% (inactive); for `N#CCCn1c(-c2nonc2NC(=O)c2ccccc2Cl)nc2ccccc21`, 41.9% (inactive).
In the case of `COc1ccc(NC(=O)c2cc3n(n2)C(C(F)(F)F)CC(c2ccc4c(c2)OCO4)N3)cc1OC` (configuration not stated), the cytotoxicity was 63.9% (active).
For `CCCCN(CC)S(=O)(=O)c1ccc(C(=O)Nc2nnc(-c3cccs3)o2)cc1` the value was 49% (inactive).
For `COC(=O)Nc1ccc(S(=O)(=O)N2CCCc3ccccc32)cc1`, the cytotoxicity is 56.8% (active).
Next, `Cc1ccc(S(=O)(=O)NCC(=O)N2CCCCC2)cc1`: -15.4% (inactive); `CCc1ccc(CCC(=O)Nc2sc3c(c2C#N)CCCC3)o1`: 72% (active); `O=c1c2cccc3c2c(nn1CN1CCOCC1)-c1ccccc1-3`: 53% (active).
Next, `Nc1nc2n(n1)C(c1cccc(Cl)c1)CC(c1ccc(F)cc1)N2` (configuration not stated): 10.8% (inactive); `Cc1nn(Cc2ccccc2)c(C)c1C(=O)Nc1ccc(N2CCOCC2)cc1`: 6.2% (inactive).
Consider `c1ccc(C2=Nn3c(nnc3-c3cc(-c4ccccc4)n[nH]3)SC2)cc1`, for which the cytotoxicity was 5.2% (inactive).
For `CCOC(=O)c1ccccc1NCN1C(=O)CSC1=O` the value was -1.8% (inactive); for `Cc1cc2ccccc2n1CCNC(=O)c1ccc(S(=O)(=O)N2CCOCC2)cc1`, -3.1% (inactive).
For `CC1(C)CC(=O)C(C(C2=C(O)CC(C)(C)CC2=O)c2cccc(O)c2)C(=O)C1` (configuration not stated) the value was 10.5% (inactive).
For `Cn1c(OCc2cccnc2)nc2c1c(=O)n(Cc1ccc(Cl)cc1)c(=O)n2C` the value was 44% (inactive); for `COc1ccc(C2=Nn3c(nnc3-c3ccccn3)SC2)cc1OC`, -0.7% (inactive); for `CCN(CC)C(=O)CSc1nnc(-c2cccs2)n1Cc1ccco1`, 17.7% (inactive).
For `CC1(N2CCOCC2)CC2(O)C(=[N+]1[O-])CCc1c2no[n+]1[O-]` (configuration not stated), the cytotoxicity is 60.2% (active).
With `COc1ccc(CN(CCCN2CCOCC2)S(=O)(=O)N(C)C)cc1OC`, the cytotoxicity was -7.2% (inactive).
Consider `O=C(Nc1ccncc1)C1CCCN(S(=O)(=O)c2cccc3cccnc23)C1` (configuration not stated), for which the cytotoxicity was 53.3% (active).
For `Cc1ccccc1N=C1NC(=O)CS1` the value was -24.1% (inactive); for `COc1ccc(C(C(=O)OC(C)CN(C)C)c2ccccc2)cc1` (configuration not stated), 4.3% (inactive); for `COC(=O)c1ccc(C)c(NS(=O)(=O)c2ccc(NC(C)=O)cc2)c1`, 20.6% (inactive).
Next, `CC(NC(=O)c1ccc(CS(=O)(=O)Cc2ccccc2F)o1)c1ccc2c(c1)OCCO2` (configuration not stated): -10.6% (inactive).
Next, `CCCc1nc(SCC(=O)N2CCc3ccccc32)c2c(=O)n(C)c(=O)n(C)c2n1`: 5.3% (inactive); `COc1cc(NC(=O)c2ccco2)ccc1NC(=O)c1ccccc1Cl`: 2.8% (inactive); `Cn1c(NCC2CCCO2)nc2c1c(=O)n(Cc1ccccc1)c(=O)n2C` (configuration not stated): 4.9% (inactive).
Turning to `CC(=O)Nc1ccc(C(=O)Nc2ccc(S(=O)(=O)NCC3CCCO3)cc2)cc1` (configuration not stated), the cytotoxicity is -3.3% (inactive).
